GRIN3A LBD mod – NR3A (human) ligand-binding domain modulation; NR3A LBD differential scanning fluorimetry, Tm shift; 0% = protein alone, 100% = glycine-bound protein; Tm shift relative to glycine control, % at 25 µM; hit rate 2.5% among 340,000;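 active = melting temperature shift of at least 10% of the positive control shift, at one fixed dose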
Cardio protect – myocardial damage modulation in H9c2 cells | H9c2 cardiomyocytes, H2O2 injury protection, ATPLite, 2 h | protection from H2O2 cell death, % at 20 µM | hit rate 0.63% among 360,000;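 active = compounds giving at least 50% protection of heart cells from peroxide-induced death in the single-dose screen, raw or plate-pattern-corrected value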
AI-2 QS modul – modulators of Vibrio harveyi AI-2 quorum sensing system; activity change, % at 7.5 µM; hit rate 0.4% among 300,000; Vibrio harveyi JMH597 AI-2 luminescence/OD600 ratio, 9 h; hits give low values; strain lacks LuxN and CqsS sensors; 0 = neutral-control median; AID 2094; in the data active = activity change below about -75%, passing the limit was not always enough;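 also: luminescence divided by OD600 gain over 9 h not by final OD600 alone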
NTR1 ag – activates human neurotensin receptor 1 | NTR1-U2OS beta-arrestin-GFP spot imaging, agonist mode | P30989 | AID 493036 | activation, % at 20 µM | hit rate 0.17% among 330,000;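 active = activation at or above 40% of the spot to cytoplasm intensity ratio, with at least 20 cells analyzed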
AHR act – activators of human aryl hydrocarbon receptor; P35869; AHR-responsive luciferase reporter cells, luminescence; activation, % at 5 µM; hit rate 2.5% among 320,000; AID 2796; in the data active = activation above about 47%
Target sequence (P35869 whole entry, looked up): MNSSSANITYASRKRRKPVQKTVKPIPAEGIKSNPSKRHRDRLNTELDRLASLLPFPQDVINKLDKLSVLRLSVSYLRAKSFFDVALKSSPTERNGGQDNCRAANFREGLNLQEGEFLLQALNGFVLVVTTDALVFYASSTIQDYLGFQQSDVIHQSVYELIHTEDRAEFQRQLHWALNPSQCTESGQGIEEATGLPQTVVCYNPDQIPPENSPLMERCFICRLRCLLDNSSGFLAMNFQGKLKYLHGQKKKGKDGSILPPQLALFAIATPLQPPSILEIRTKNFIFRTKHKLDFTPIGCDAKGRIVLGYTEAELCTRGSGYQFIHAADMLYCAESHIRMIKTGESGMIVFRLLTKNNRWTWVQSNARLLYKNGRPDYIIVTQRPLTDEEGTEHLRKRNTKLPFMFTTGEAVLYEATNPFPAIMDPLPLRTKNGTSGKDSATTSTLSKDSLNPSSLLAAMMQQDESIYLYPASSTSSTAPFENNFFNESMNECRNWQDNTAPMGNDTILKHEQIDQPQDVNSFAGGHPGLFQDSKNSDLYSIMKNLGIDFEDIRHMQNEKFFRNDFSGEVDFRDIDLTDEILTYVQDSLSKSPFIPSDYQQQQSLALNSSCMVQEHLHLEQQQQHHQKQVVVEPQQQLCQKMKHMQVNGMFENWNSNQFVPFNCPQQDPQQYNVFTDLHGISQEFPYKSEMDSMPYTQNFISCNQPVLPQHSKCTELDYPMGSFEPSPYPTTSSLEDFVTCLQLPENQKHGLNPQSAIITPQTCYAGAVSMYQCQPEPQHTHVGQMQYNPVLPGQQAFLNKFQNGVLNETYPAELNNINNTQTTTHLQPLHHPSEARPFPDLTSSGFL
SUMO Mot1 rescue – SUMOylation pathway inhibition by Mot1-301 growth rescue; S. cerevisiae Mot1-301 growth rescue, ATP luminescence, 38.5C; percent above DMSO median, 100 means doubled; growth rescue, % at 18.8 µM; hit rate 1% among 320,000;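 active = every valid replicate shows activation above 250% relative to neutral control wells; inactive = the rest, any valid replicate at or below 250%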
Large screens that a line does not name were inactive. The list is not random: actives were taken first. Their share in the collection is about 6.2%.

CCOC(=O)c1ccc(NC(=O)NCc2ccc(OC)cc2)cc1	none
CN1CCN(c2ncnc3c2ncn3[C@H]2CN(Cc3ccc(-c4ccccc4)cc3)C[C@@H](CO)O2)CC1	none (no result: GRIN3A LBD mod, AI-2 QS modul, NTR1 ag, AHR act, SUMO Mot1 rescue)
O=C(CN(C(=O)c1csnn1)c1ccccc1C(F)(F)F)NC1CCCCC1	none
Cc1cc(Nc2cccc(F)c2)nc(-c2ccccc2O)n1	GRIN3A LBD mod 30
CNc1cc(CSc2ccc(Cl)cc2)nc(C)n1	AHR act 68
COc1ccc(CN2CCN(Cc3ccc4cc(F)ccc4n3)CC2CCO)c(C)c1C (stereo not given)	none
Cc1nn(-c2ccccc2)c2sc(C(=O)NNC(=O)COc3cccc4ccccc34)cc12	none
O=C(Cn1c2c(sc1=O)C1c3ccccc3OCC1CS2)Nc1ccc(Cl)c(Cl)c1 (stereo not given)	GRIN3A LBD mod 24 (no result: NTR1 ag)
CNc1oc(-c2cccs2)nc1C#N	none
Cn1cc(C(=O)NC2CCCCC2)c(=O)c2cc(S(=O)(=O)N3CCOCC3)ccc21	none
O=C(O)CC(NC(=S)NCc1ccccc1)C(=O)O (stereo not given)	none
Nc1nc(NCc2ccco2)nc(Nc2ccc(F)cc2)c1[N+](=O)[O-]	AHR act 113
COCCN(C(=O)COC(=O)c1cc2ccccc2cc1OC)c1c(N)n(Cc2ccccc2)c(=O)[nH]c1=O	none
CCOC(=O)c1c(C)[nH]c(C(=O)OCc2ccc([N+](=O)[O-])cc2)c1C	AHR act 53
COc1cc(C)ccc1S(=O)(=O)NC(=O)C1(C)CCN1C(=O)C1(c2ccc(Cl)cc2)CCC1 (stereo not given)	none (no result: GRIN3A LBD mod, AI-2 QS modul, NTR1 ag, AHR act, SUMO Mot1 rescue)
O=[N+]([O-])c1ccc(-c2nc3ccc([N+](=O)[O-])cc3[nH]2)cc1	none
O=C(Nc1ccc(N2CCOCC2)c(Cl)c1)c1cc2ccccc2o1	none
O=C(Cc1nnc(NC(=O)Nc2ccc(F)cc2)s1)Nc1ccccc1	GRIN3A LBD mod 25.4
Cc1cccc(C)c1NC(=S)Nc1ccc(Cl)c(Cl)c1	none
Cc1ccc(OCc2ccc(C(=O)NN)o2)c([N+](=O)[O-])c1	AHR act 97
COc1ccc(N=NC2C(=O)N(c3ccccc3)N=C2C)cc1 (stereo not given)	AHR act 51
O=C(NC1CCCN(Cc2ccc(Cl)cc2)C1)c1ccoc1 (stereo not given)	none
CN(Cc1ccccc1)C(=O)c1[nH]cnc1C(=O)Nc1ccc(Cl)cc1	AHR act 66 (no result: AI-2 QS modul)
COc1cccc(CNS(=O)(=O)c2cc(Br)cc3c2N(C(C)=O)C(C)C3)c1 (stereo not given)	GRIN3A LBD mod 12.1
COc1ccc(/C=C\C(=O)c2c(O)ccc3c(C)cc(=O)oc23)cc1OC	GRIN3A LBD mod 13.6
c1c[nH]c(CN2CCN(Cc3ncc[nH]3)CC2)n1	none (no result: AI-2 QS modul, NTR1 ag, AHR act, SUMO Mot1 rescue)
O=C(CCN1CCN(c2ccccc2)CC1)Nc1ccc(Cl)cc1	none (no result: SUMO Mot1 rescue)
Fc1ccc2nc(Nc3nc4c(F)cccc4s3)sc2c1	GRIN3A LBD mod 23.2, AHR act 61.5
CCn1cc(CN2CCC(n3nccc3NC(=O)c3ccc(OC)cc3)CC2)cn1	none
C/C(=N\NC(=O)OC(C)(C)C)c1ccc(-n2ccnc2)cc1	AHR act 68.3
Cc1c(C(=O)N(C)Cc2nc3ccccc3c(=O)[nH]2)oc2ccccc12	none (no result: AI-2 QS modul)
COc1ccc(-c2cn[nH]c2-c2ccc(OCc3ccccc3)cc2O)cc1OC	none
COc1ccc2cc(/C=N/NC(=O)CN(c3ccccc3C)S(=O)(=O)c3ccccc3)c(Cl)nc2c1	GRIN3A LBD mod 11
O=C(NCCCCc1ccccc1)c1cccc(NC(=O)C2CC2)c1	none (no result: AI-2 QS modul, NTR1 ag, AHR act, SUMO Mot1 rescue)
COCc1cc(=O)n2[nH]c(C)cc2n1	none
COc1ccc(CCNC(=O)CN(C)S(=O)(=O)c2ccc(OC)cc2)cc1	none
Cc1ccc(CNC(=O)Cn2c(=O)c3sccc3n(Cc3ccc([N+](=O)[O-])cc3)c2=O)cc1	GRIN3A LBD mod 31
Cc1cc(Nc2ccccc2)nc(-c2ccccc2O)n1	GRIN3A LBD mod 11
CCCCOC(=O)/C(=C/c1cn(C)c2ccccc12)NC(=O)c1ccc(OC)cc1	AHR act 81.0
Cc1sc2nc(SCC(=O)NCc3ccco3)[nH]c(=O)c2c1C	Cardio protect 59.8, AHR act 54.8 (no result: AI-2 QS modul)
C/C(=N\NC(N)=S)c1ccc(-n2ccnc2)cc1	AHR act 112.7
O=C1NC(=O)C(c2ccccc2)(C2CCCC2)N1 (stereo not given)	none (no result: AI-2 QS modul, NTR1 ag, AHR act, SUMO Mot1 rescue)
O=C(/C=C/c1ccccc1)NCCS(=O)(=O)N1CCN(c2ccc(F)cc2)CC1	none
Cn1c(-c2ccsc2)c(-c2cccs2)c2cc(Br)ccc21	AHR act 63 (no result: AI-2 QS modul)
O=C(NCCC(=O)N1CCNC1=O)OCc1ccccc1	GRIN3A LBD mod 14
O=C(OCCN=C1NS(=O)(=O)c2ccccc21)c1cccs1	none
Cc1cc(NC(=O)CSc2ccc(-c3nc4cc(C)c(C)cc4[nH]3)cn2)no1	none
O=c1/c(=C/c2ccc(O)c([N+](=O)[O-])c2)sc2nc3ccccc3n12	none (no result: AI-2 QS modul, NTR1 ag, AHR act, SUMO Mot1 rescue)
Nc1ccc(-c2nc3ccc([N+](=O)[O-])cc3[nH]2)cc1	GRIN3A LBD mod 25
CN(C)S(=O)(=O)c1cccc(COC(=O)CN2C(=O)NC3(CCCC3)C2=O)c1	none
Cc1nc(SCC(=O)Nc2ccc3[nH]c(=O)[nH]c3c2)nc(C)c1C	none (no result: AI-2 QS modul)
Cc1cc(C)cc(-n2nnc(C(=O)NCc3ccc(Cl)cc3)c2N)c1	GRIN3A LBD mod 32.1
O=C1c2ccccc2[C@@H]2C[C@@H](O)[C@H](Nc3cccc4ccccc34)CCN12	none (no result: AI-2 QS modul, AHR act, SUMO Mot1 rescue)
O=c1c2[nH]c3ccccc3c2ncn1C1CCCCC1	AHR act 48
CN(CC(=O)Nc1cccc(S(=O)(=O)NC2=NCCC2)c1)Cc1ccccc1Cl	none (no result: AI-2 QS modul)
CC(C)c1onc(C(=O)Nc2cccc(Cl)c2)c1[N+](=O)[O-]	GRIN3A LBD mod 20
CCOc1ccc(Nc2nc(NCc3ccco3)nc(N)c2[N+](=O)[O-])cc1	GRIN3A LBD mod 12
O=c1oc2ccc3ccccc3c2cc1-c1nnc(-c2cccs2)o1	AHR act 52 (no result: SUMO Mot1 rescue)
O=C(OCc1ccc(Br)cc1F)c1cc2ccccc2oc1=O	none (no result: AI-2 QS modul)
CC(=O)Nc1ccc(NC(=O)c2ccc(-c3ccc([N+](=O)[O-])cc3)o2)cc1	GRIN3A LBD mod 12

High-throughput results as filed in PubChem BioAssay.
